Laboratory results from PubChem BioAssay (NCI).
The panel holds about 83,000 compounds, 20% with a hit somewhere; the sample as a whole holds those more often.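 Testing used 96-well plates and a 48-hour single-concentration exposure. Example: -40 means 40% of the starting cells died.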 Unmarked numbers belong to inactive results. The source made the active and inactive calls. Rule for the calls: active = growth percent below 10; inactive = the rest.

Each molecule was assayed on MDA-MB-231 breast (assay: NCI-60 one-dose screen, 48 h (100 = growth as untreated, 0 = no growth, -100 = all killed)). Conditions: 10 µM unless noted.

Row | SMILES | growth
1 | CC(=O)O[C@H]1C(=O)[C@@]2(C)C([C@H](OC(=O)c3ccccc3)[C@]3(O)C[C@H](OC(=O)[C@H](O)[C@@H](NC(=O)c4ccccc4)c4ccccc4)C(C)=C1C3(C)C)[C@]1(OC(C)=O)CO[C@@H]1C[C@@H]2O (stereo not given in full) | 17%
2 | CCCCCCCC/C=C/CCCCCCCC1=NC(C)(C)CN1CC(C)O (stereo not given) | 30.5%
3 | COc1cc(C2NC(c3ccc(Cl)cc3)C(C)C(=NC(=O)c3cnccn3)C2C)cc(OC)c1OC (stereo not given) | 104%
4 | C[C@@H]1CC[C@H]2[C@@H](C)C(O)O[C@@H]3O[C@]4(C)CC[C@@H]1[C@]32OO4 (stereo not given in full) | 77.4%
5 | C/C(=C\CCc1ccsc1)CC/C=C(\C)CCCN1CCN(CCO)CC1 | 27%
6 | CN1COc2ccc3ccccc3c2C1 | 102%
7 | COc1ccc(-c2cnnn2-c2cc(OC)c3c(c2)OCO3)cc1 | 4.19% (active)
8 | Nc1c2ccccc2nc2ccccc12 (tested in a mixture with another compound) | 15.9%
9 | CCOC(=O)C1=C(C)N2C(=NC3=C(CCC/C3=C\c3ccc(Cl)cc3)C2c2ccc(Cl)cc2)S1 (stereo not given) | 71.6%
10 | C=C(C)[C@H]1CC/C(C)=C/CC[C@]2(C)O[C@H]2CC/C(C=O)=C\C1O (stereo not given in full) | 92.4%
11 | CCN(CC)CCCCNc1c2ccccc2[n+](C)c2c1[nH]c1ccccc12 | -0.507% (active)
12 | Cn1cc(-c2csc(-c3c[nH]c4ncccc34)n2)c2cc(F)cnc21 | 57%
13 | Nc1ccccc1-c1ccc([N+](=O)[O-])cc1 | 67%
14 | Cc1ccc(NC(=O)Nc2ccc(-c3cccnc3)cc2N2CCC(CO)CC2)cc1 | 9.31% (active)
15 | NNC(=O)C1CC2c3ccccc3C1c1ccccc12 (stereo not given) | 102%
16 | O=C(OC[C@H]1O[C@H](OC(=O)c2cc(O)c(O)c(OC(=O)c3cc(O)c(O)c(O)c3)c2)[C@H](OC(=O)c2cc(O)c(O)c(OC(=O)c3cc(O)c(O)c(O)c3)c2)[C@@H](OC(=O)c2cc(O)c(O)c(OC(=O)c3cc(O)c(O)c(O)c3)c2)[C@@H]1OC(=O)c1cc(O)c(O)c(OC(=O)c2cc(O)c(O)c(O)c2)c1)c1cc(O)c(O)c(OC(=O)c2cc(O)c(O)c(O)c2)c1 | 23.5%
17 | NS(=O)(=O)c1ccc(NC2=C(Cl)C(=O)c3ccccc3C2=O)cc1 | 79.7%
18 | CCOC(=O)C1=C(COCCN)NC(C)=C(C(=O)OC)C1c1ccccc1Cl (stereo not given) | 17.4%

Row | SMILES | growth
19 | Cc1cc2c(C#N)n3c(c2cc1C)C(=O)C(c1ccccc1)Oc1ccccc1-3 (stereo not given) | 58.9%
20 | CN(C)c1nc(N)nc(Cn2c(-c3nonc3N)nc3ccccc32)n1 | 76.7%
21 | COC(=O)[C@]1(C(C)C)N[C@H](c2cn(-c3ccccc3)nc2-c2ccccc2)[C@@H]2C(=O)N(c3ccc(Cl)cc3)C(=O)[C@@H]21 | 105%
22 | CCOC(=O)/C(=C/c1ccccc1)C(=O)c1ccccc1 | 81.4%
23 | Cn1cnc([N+](=O)[O-])c1S(=O)(=O)Oc1ccc(Cl)cc1 | 65.4%
24 | O=C(/C=C/c1ccccc1Cl)c1ccc(O)cc1 | 89%
25 | O=C(Cc1ccccn1)C(F)(F)C(F)(F)C(F)(F)F | 102%
26 | Cn1c(=O)c2nc(SCc3ccccc3)n(C)c2n(C)c1=O | 97.7%
27 | COc1ccc2c(c1)nc(N)c1c3ccccc3cn21 | 85.5%
28 | O=C(/C(=C/c1cccc([N+](=O)[O-])c1)c1ccccc1)c1ccccc1 | 51.6%
29 | CCCCCCCC/C=C\CCCCCCCCOc1ccccc1CC(=O)NCC[N+]1(C)CCCC1 | 83.9%
30 | O=C(C(=O)N1CCCCC1)c1ccc(OC2OC(CO)C(O)C(O)C2O)cc1 (stereo not given) | 110%
31 | O=NC1CC=CCC1c1ccccc1 (stereo not given) | 101%
32 | COc1ccc2[nH]cc(/C=C3/C(=O)Nc4ccc(F)cc43)c2c1 | 87.6%
33 | C[C@]12CC[C@@H]3c4ccc(O)cc4CC[C@H]3[C@@H]1CC[C@@H]2NS(=O)(=O)c1cccc(Br)c1 | 71.1%
34 | NC(=O)NN=C(C1CC1)C1CC1 | 118%
35 | CCC1=C(c2ccc(OC)cc2)C(C)(C)Oc2c1ccc(O)c2CN1CCCC1 | 24.2%
36 | CN(C)c1ccc(/C=C\c2ccnc3ccccc23)cc1 | 70.3%

Each molecule was assayed on RXF 393 renal in the same assay as above. Conditions: 10 µM unless noted.

Row | SMILES | growth
37 | CC(=O)O[C@H]1C(=O)[C@@]2(C)C([C@H](OC(=O)c3ccccc3)[C@]3(O)C[C@H](OC(=O)[C@H](O)[C@@H](NC(=O)c4ccccc4)c4ccccc4)C(C)=C1C3(C)C)[C@]1(OC(C)=O)CO[C@@H]1C[C@@H]2O (stereo not given in full) | -17.9% (active)
38 | CCCCCCCC/C=C/CCCCCCCC1=NC(C)(C)CN1CC(C)O (stereo not given) | 14.7%
39 | COc1cc(C2NC(c3ccc(Cl)cc3)C(C)C(=NC(=O)c3cnccn3)C2C)cc(OC)c1OC (stereo not given) | 93.8%
40 | C[C@@H]1CC[C@H]2[C@@H](C)C(O)O[C@@H]3O[C@]4(C)CC[C@@H]1[C@]32OO4 (stereo not given in full) | 49.3%
41 | CN1COc2ccc3ccccc3c2C1 | 107%
42 | COc1ccc(-c2cnnn2-c2cc(OC)c3c(c2)OCO3)cc1 | 10%
43 | Nc1c2ccccc2nc2ccccc12 (tested in a mixture with another compound) | -2.81% (active)
44 | CCOC(=O)C1=C(C)N2C(=NC3=C(CCC/C3=C\c3ccc(Cl)cc3)C2c2ccc(Cl)cc2)S1 (stereo not given) | -71.7% (active)
45 | C=C(C)[C@H]1CC/C(C)=C/CC[C@]2(C)O[C@H]2CC/C(C=O)=C\C1O (stereo not given in full) | 111%
46 | CCN(CC)CCCCNc1c2ccccc2[n+](C)c2c1[nH]c1ccccc12 | -55.6% (active)
47 | Cn1cc(-c2csc(-c3c[nH]c4ncccc34)n2)c2cc(F)cnc21 | 59.8%
48 | Nc1ccccc1-c1ccc([N+](=O)[O-])cc1 | 111%
49 | Cc1ccc(NC(=O)Nc2ccc(-c3cccnc3)cc2N2CCC(CO)CC2)cc1 | -34.8% (active)
50 | NNC(=O)C1CC2c3ccccc3C1c1ccccc12 (stereo not given) | 116%
51 | O=C(OC[C@H]1O[C@H](OC(=O)c2cc(O)c(O)c(OC(=O)c3cc(O)c(O)c(O)c3)c2)[C@H](OC(=O)c2cc(O)c(O)c(OC(=O)c3cc(O)c(O)c(O)c3)c2)[C@@H](OC(=O)c2cc(O)c(O)c(OC(=O)c3cc(O)c(O)c(O)c3)c2)[C@@H]1OC(=O)c1cc(O)c(O)c(OC(=O)c2cc(O)c(O)c(O)c2)c1)c1cc(O)c(O)c(OC(=O)c2cc(O)c(O)c(O)c2)c1 | -12.7% (active)
52 | CCOC(=O)C1=C(COCCN)NC(C)=C(C(=O)OC)C1c1ccccc1Cl (stereo not given) | 50.9%
53 | CN(C)c1nc(N)nc(Cn2c(-c3nonc3N)nc3ccccc32)n1 | 89.6%
54 | COC(=O)[C@]1(C(C)C)N[C@H](c2cn(-c3ccccc3)nc2-c2ccccc2)[C@@H]2C(=O)N(c3ccc(Cl)cc3)C(=O)[C@@H]21 | 113%
55 | Cn1cnc([N+](=O)[O-])c1S(=O)(=O)Oc1ccc(Cl)cc1 | 81.8%
56 | O=C(Cc1ccccn1)C(F)(F)C(F)(F)C(F)(F)F | 125%
57 | Cn1c(=O)c2nc(SCc3ccccc3)n(C)c2n(C)c1=O | 112%
58 | COc1ccc2c(c1)nc(N)c1c3ccccc3cn21 | 77.1%
59 | O=C(C(=O)N1CCCCC1)c1ccc(OC2OC(CO)C(O)C(O)C2O)cc1 (stereo not given) | 104%
60 | O=NC1CC=CCC1c1ccccc1 (stereo not given) | 116%
61 | CCC(C)(C)C(=O)O[C@H]1C[C@@H](C)C=C2C=C[C@H](C)[C@H](CC[C@@H]3C[C@@H](O)CC(=O)O3)[C@H]21 | 36.1%
62 | COc1ccc2[nH]cc(/C=C3/C(=O)Nc4ccc(F)cc43)c2c1 | 91.5%
63 | C[C@]12CC[C@@H]3c4ccc(O)cc4CC[C@H]3[C@@H]1CC[C@@H]2NS(=O)(=O)c1cccc(Br)c1 | 42.6%
64 | NC(=O)NN=C(C1CC1)C1CC1 | 138%
65 | CCC1=C(c2ccc(OC)cc2)C(C)(C)Oc2c1ccc(O)c2CN1CCCC1 | 14.9%
